# Compound activity as filed in PubChem.
# ABHD5 PLIN5 PPI: inhibitors of human ABHD5-perilipin-5 interaction. Q00G26+Q8WTS1. Split G. princeps luciferase complementation, luminescence, 4 h. 360,000 tested, 0.78% active. AID 602281. inhibition, % at 4 µM;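 active means inhibition above the mean inhibition across every tested compound plus 3 SD, cut at about 22% in these data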;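 further: 0% = DMSO only wells and the 100% control is not disclosed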
# Target sequence (Q00G26 whole entry, looked up): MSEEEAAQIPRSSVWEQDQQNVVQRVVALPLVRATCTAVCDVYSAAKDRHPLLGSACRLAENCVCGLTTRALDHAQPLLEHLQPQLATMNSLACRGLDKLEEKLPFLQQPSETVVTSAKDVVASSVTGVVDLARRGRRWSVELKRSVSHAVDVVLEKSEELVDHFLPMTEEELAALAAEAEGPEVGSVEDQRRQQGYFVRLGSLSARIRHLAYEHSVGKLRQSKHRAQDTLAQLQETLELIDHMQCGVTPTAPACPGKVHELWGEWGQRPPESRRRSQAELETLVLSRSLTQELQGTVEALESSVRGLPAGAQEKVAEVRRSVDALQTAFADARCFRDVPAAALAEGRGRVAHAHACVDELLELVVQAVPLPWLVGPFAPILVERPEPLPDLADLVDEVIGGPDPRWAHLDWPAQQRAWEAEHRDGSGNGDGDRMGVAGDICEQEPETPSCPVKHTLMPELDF
# Target sequence (Q8WTS1 whole entry, looked up): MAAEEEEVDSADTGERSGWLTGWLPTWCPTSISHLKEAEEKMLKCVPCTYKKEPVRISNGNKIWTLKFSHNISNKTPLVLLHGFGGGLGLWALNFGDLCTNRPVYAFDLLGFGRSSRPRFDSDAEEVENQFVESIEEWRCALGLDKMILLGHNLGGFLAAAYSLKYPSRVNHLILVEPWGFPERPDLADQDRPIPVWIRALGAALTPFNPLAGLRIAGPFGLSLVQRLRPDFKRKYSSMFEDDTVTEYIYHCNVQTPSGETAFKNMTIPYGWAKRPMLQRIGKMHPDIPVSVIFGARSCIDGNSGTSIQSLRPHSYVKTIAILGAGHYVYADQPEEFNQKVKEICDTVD
# m5-HT2A agonist: agonists of mouse serotonin 5-HT2A receptor (HTR2A) | P35363 | CHO-K1 mHTR2A beta-arrestin complementation, luminescence; percent of 30 µM serotonin response | activation, % at 7.6 µM | 360,000 tested, 0.66% active | AID 624169;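 active means activation above a run cutoff, the mean activation of all tested compounds plus 3 SD, cut at about 14% in these data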;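 further: 0% = plate median of compound wells and 100% = 30 µM serotonin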
# B2AR ag: agonists of human beta-2 adrenergic receptor inducing internalization; P07550; response, % (test concentration not listed); Am2.2-beta2AR cells, FAP receptor internalization, flow cytometry; 340,000 tested, 0.43% active;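 active means response above a set limit, near 3 SD of response in nonfluorescent compounds, cut at about 42% in these data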
# NTR1 agonist: agonists of human neurotensin receptor NTR1. P30989. NTR1-U2OS beta-arrestin-GFP spot imaging, agonist mode. activation, % at 20 µM. 330,000 tested, 0.17% active;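 active means activation at or above 40% of the spot to cytoplasm intensity ratio, with at least 20 cells analyzed; inconclusive means wells under 20 cells, flagged as cytotoxic or low count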;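 further: 0% = DMSO without peptide and 100% = 100 nM NTR1 peptide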
# Exocytosis inh: lytic granule exocytosis inhibition | 360,000 tested, 0.66% active | TALL-104 LAMP-1 surface exposure, flow cytometry; cells stimulated with thapsigargin and PMA | inhibition, % at 10 µM;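 active means inhibition above about 55%, limit read from the data; inconclusive means no clear call, values can overlap the other calls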
# Starred values were filed as active, the others as inactive; i = inactive; ? = inconclusive; · = no result shown. The list is not random: actives were taken first. Their share in the collection is about 2.3%.
SMILES,ABHD5 PLIN5 PPI,m5-HT2A agonist,B2AR ag,NTR1 agonist,Exocytosis inh
O=C1/C(=C\c2cccnc2)CCc2ccccc21,14,-3,-4,1,-6
CCOC(=O)C(C(=O)OCC)c1cc(Br)c2noc3c2c1C(=O)c1ccccc1-3,1,0,i,-3,98*
Cc1ncc(N=Nc2ccccc2Cl)c(-c2ccccc2)n1,5,0,-1,3,-6
CCN(CC)c1ccc(/C=C/c2ccc3ccc(OC)cc3[n+]2CC)cc1,19,0,-156,6,-13
CCCCOP(=O)(OCCCC)C1(NS(=O)(=O)c2ccccc2)C=CC(=O)c2ccccc21 (stereo not drawn),-6,-4,0,8,99*
O=C(O)c1cccc(NC(=O)c2cccc(S(=O)(=O)N3CCCCC3)c2)c1,0,4,-3,0,-1
C=CCNC(=O)/C(C#N)=C\c1cc(Cl)c(O)c(OCC)c1,-1,1,1,·,-6
O=C(Cc1ccc(Cl)cc1)N1CCN(C(=O)c2ccco2)CC1,-3,-3,-1,-2,-2
O=C(NC1CCCCCC1)C1CCCN(S(=O)(=O)c2cnc[nH]2)C1 (stereo not drawn),-4,24*,-1,0,-3
C=CCC[C@@H](Cc1ccc(F)cc1)C(=O)OC[C@@H](Cc1c[nH]c2ccccc12)NC(=O)[C@@H](CC=C)CC(=O)N(CCO)Cc1ccccc1,3,12,-1,13,54
CCCCCCNC(=O)O[C@H]1Cn2c(=O)ccc(=O)n2[C@@H]2CN(S(=O)(=O)c3ccc(C)cc3)C[C@]12O,23*,3,·,·,7
O=C(OCn1ncc(Br)c(Br)c1=O)c1ccc(F)cc1,14,-5,78*,-2,64*
S=c1[nH]nc(C2CC2)n1Cc1ccccc1,1,0,2,0,0
COc1ccc(C(=O)/C=C/C(=O)N(CC(=O)NC2CCCCC2)Cc2ccccc2)c(O)c1,9,-5,111*,·,46
O=C(O)CCC(=O)N1CCN(c2cccc(Cl)c2)CC1,-2,14,-11,-3,2
O=C(O)c1ccc(N/N=C/c2cc3cc4c(cc3nc2Cl)OCCO4)cc1,-1,-1,45*,-1,-4
Cc1c(C)c(C)c(CO/N=C/c2cccs2)c(C)c1C,2,-1,-10,2,88*
CC1=NN(c2ccccc2)C(=O)/C1=C\C=C\c1ccccc1,22*,1,35,26,4
O=C(c1ccc2nccnc2c1)N1CCCC(N2CCN(c3ccc(F)cc3)CC2)C1 (stereo not drawn),-2,-9,-1,0,-1
NC(=S)N/N=C/c1ccc(C23CC4CC(CC(C4)C2)C3)cc1,·,·,·,44*,·
O=C(NC1CCCCCC1)c1ccc(CS(=O)(=O)Cc2ccccc2F)o1,2,0,0,1,5
C/C(CC1CC2=C(CC1(C)C)C(C)(C)CCC2)=N\NC(N)=S (stereo not drawn),8,-1,16,16,0
CCCCNC(=O)C1c2ccccc2OCC(=O)N1Cc1cccnc1 (stereo not drawn),-1,1,·,·,-2
CSC(SC)=C(C#N)C(=O)c1ccccc1,-4,0,70*,6,56*
CN1C(=O)C(Cl)(Cl)C(=O)c2ccccc21,88*,3,0,·,-2
SMILES,ABHD5 PLIN5 PPI,m5-HT2A agonist,B2AR ag,NTR1 agonist,Exocytosis inh
COc1ccccc1N1CCN(C(=O)CCCn2c(=O)[nH]c3ccsc3c2=O)CC1,0,8,-7,-2,10
CC(C)(C)C(=O)/C(C#N)=C/c1cccs1,-1,4,0,1,-4
CC(C)OP(=O)(OC(C)C)C(O)c1cccc([N+](=O)[O-])c1 (stereo not drawn),-4,1,1,-1,-6
Cc1ccc(NC(=O)c2cc(N3C(=O)C=CC3=O)ccc2N2CCOCC2)cc1Cl,22,-5,76*,·,42
O=C(CO/N=C/c1ccccc1O)N1CCc2ccccc21,-6,-4,72*,1,-2
COc1cc(-c2nc3ccccn3c2NCC2CCCO2)ccc1O (stereo not drawn),4,-1,-16,1,-2
CCOc1cc(/C=N\Nc2ncc(F)c(N3CCOCC3)n2)ccc1Oc1nc(Cl)ncc1F,5,-1,16,6,83*
O=C(/C=C/c1cc[n+](CC(=O)c2ccc3cccc4c3c2CC4)cc1)c1ccc2cccc3c2c1CC3,23*,1,74*,1,70*
COc1ccc(/C=N/Nc2cc(C)nc3ccccc23)cc1,8,-3,27,25,60*
O=C(N/N=C/c1cccc(OC(=O)c2ccc3c(c2)OCO3)c1)c1cncc(Br)c1,9,1,0,14,-2
N#Cc1ccc(/C=C\c2nccc3c2[nH]c2ccccc23)cc1,2,-3,28,7,72*
Cc1ccc(Cl)cc1N1CCN(CC(=O)NC2CCCc3ccccc32)CC1 (stereo not drawn),-2,-3,-1,6,-8
CC(C)c1ccc(CN(C)C(=O)c2ccc(S(=O)(=O)NCc3ccco3)cc2)cc1,-10,4,19,1,1
Cc1cccn2c(=O)c3cc(C(=O)NC(C)C)c(=N)n(Cc4ccncc4)c3nc12,2,-1,-3,2,4
O=C(NCCOCc1ccccc1)C(c1ccccc1)c1ccccc1,1,-1,-10,0,3
Cc1ccc(Cc2c(-c3ccco3)nc3ccc(Br)cn23)cc1,58*,-4,·,·,33
CCOC(=O)COc1ccc(/C=C2\NC(=S)N(CC)C2=O)cc1,1,3,66*,4,19
CCNc1ccc(Br)cc(C(=O)/C=C/c2ccc(Cl)cc2Cl)c1=O,47*,-4,-97,5,5
CCCCOCCCNS(=O)(=O)c1ccccc1,4,5,0,0,-3
CCC(=O)OCCNc1cc(Sc2nccn2C)c2nonc2c1[N+](=O)[O-],7,-3,83*,·,7
CCOC(=O)c1c(CN(CC)CC)n(-c2ccccc2)c2ccc(O)cc12,-5,-3,6,0,15
COc1ccc(N2C(=O)CC(Sc3nnnn3-c3ccc(F)cc3)C2=O)cc1 (stereo not drawn),52*,4,17,2,25
CS(=O)(=O)c1ncc(Cl)c(C(=O)Nc2ccc3ccccc3c2)n1,77*,-7,48*,·,39
COc1ccc(NC(=O)C2(C)CCN2Cc2csc3ccccc23)cc1OC (stereo not drawn),3,-7,·,·,-4
O=C(NNc1c2ccccc2nc2ccccc12)C12CC3CC(CC(C3)C1)C2,-2,1,45*,6,-1
